PubChem BioAssay (NCATS)
Several values for one entry are separate records, joined by “and”; a condition that tells them apart may be missing. Identical values can stand only once. Inconclusive results are not listed. Where a call stands in place of a potency, no number is given. The source holds several records for some structures; these can differ, active in one and inactive in another. Activity calls are given as the source filed them. Calls come from the whole dose curve; as a rule, active = well fitted inhibition curve with a large enough effect; inconclusive = small, poorly fitted or top-dose-only effect; inactive = flat fitted curve, though single readings scatter.

Key:
PC15 = test: qHTS profiling for inhibitors of Plasmodium falciparum proliferation (AID 504749); conditions: P. falciparum in erythrocytes, SYBR Green DNA, 72 h; series mostly up to 28.7 µM
Procedure, shortened: (§1)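 In a 72 h erythrocytic culture (37 C, humidified, 5% CO2) at 2.5% hematocrit and 0.3% starting parasitemia, compounds were tested; SYBR Green I in detergent lysis buffer stained parasite DNA overnight.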

SC27B = test: as above; conditions: P. falciparum in erythrocytes, SYBR Green DNA, 72 h; series mostly up to 28.7 µM
Procedure, shortened: as §1

TAB109 = test: as above; conditions: P. falciparum in erythrocytes, SYBR Green DNA, 72 h; series mostly up to 28.7 µM
Procedure, shortened: as §1

TAB113 = test: as above; conditions: P. falciparum in erythrocytes, SYBR Green DNA, 72 h; series mostly up to 28.7 µM
Procedure, shortened: as §1

W2 = test: as above; conditions: P. falciparum in erythrocytes, SYBR Green DNA, 72 h; series mostly up to 28.7 µM
Procedure, shortened: as §1

CRL-7250 [1] = test: Cytotoxic Profiling of Annotated Libraries Using Quantitative High-Throughput Screening (AID 1296008); conditions: Five cell lines viability, CellTiter-Glo ATP luminescence, 48-72 h; max response: stronger effect = lower value
Procedure, shortened: (§2)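 Cytotoxicity was measured as CellTiter-Glo ATP luminescence, read after 10 min at room temperature. Compound treatment of the cells lasted 48 or 72 hr at 37 degrees Celsius in a qHTS format.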

HEK293 = test: as above; conditions: Five cell lines viability, CellTiter-Glo ATP luminescence, 48-72 h; max response: stronger effect = lower value
Procedure, shortened: as §2

HaCat [2] = test: as above; conditions: Five cell lines viability, CellTiter-Glo ATP luminescence, 48-72 h; max response: stronger effect = lower value
Procedure, shortened: as §2

KB-3-1 = test: as above; conditions: Five cell lines viability, CellTiter-Glo ATP luminescence, 48-72 h; max response: stronger effect = lower value
Procedure, shortened: as §2

NIH3T3 = test: as above; conditions: Five cell lines viability, CellTiter-Glo ATP luminescence, 48-72 h; max response: stronger effect = lower value
Procedure, shortened: as §2

CRL-7250 [3] = test: qHTS assay to identify novel small-molecules to repurpose for Merkel cell carcinoma treatment (AID 1296009); conditions: MCC and control cell lines, CellTiter-Glo viability, 72 h; series mostly up to 44.8 µM
Procedure, shortened: (§3)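 Cell viability measured by CellTiter-Glo following 72 hr compound treatment at 37 degree celsius, with NPC and MIPE libraries tested in 8- and 11-point concentration series.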

HEK293T = test: as above; conditions: MCC and control cell lines, CellTiter-Glo viability, 72 h; at 44.8 µM (top of the series)
Procedure, shortened: as §3

MCC-13 = test: as above; conditions: MCC and control cell lines, CellTiter-Glo viability, 72 h; series mostly up to 46 µM
Procedure, shortened: as §3

MCC-26 = test: as above; conditions: MCC and control cell lines, CellTiter-Glo viability, 72 h; series mostly up to 46 µM
Procedure, shortened: as §3

MKL-1 = test: as above; conditions: MCC and control cell lines, CellTiter-Glo viability, 72 h; series mostly up to 46 µM
Procedure, shortened: as §3

MKL-2 = test: as above; conditions: MCC and control cell lines, CellTiter-Glo viability, 72 h; series mostly up to 46 µM
Procedure, shortened: as §3

PC49 = test: qHTS profiling for inhibitors of Plasmodium falciparum proliferation (AID 504749); conditions: P. falciparum in erythrocytes, SYBR Green DNA, 72 h; series mostly up to 28.7 µM
Procedure, shortened: as §1

TAB165 = test: as above; conditions: P. falciparum in erythrocytes, SYBR Green DNA, 72 h; series mostly up to 28.7 µM
Procedure, shortened: as §1

HACAT [4] = test: qHTS assay to identify novel small-molecules to repurpose for Merkel cell carcinoma treatment (AID 1296009); conditions: MCC and control cell lines, CellTiter-Glo viability, 72 h; at 44.8 µM (top of the series) unless noted
Procedure, shortened: as §3

PC26 = test: qHTS profiling for inhibitors of Plasmodium falciparum proliferation (AID 504749); conditions: P. falciparum in erythrocytes, SYBR Green DNA, 72 h; series mostly up to 28.7 µM
Procedure, shortened: as §1
Note: nearly all actives have a fitted effect of over 60% in size.
Potency is the fitted concentration of half-maximal effect.

With CC(C)NCC(O)c1ccccc1Cl (stereo not given) the Potency (PC15) was 11.2 µM (active), the Potency (SC27B) was 10 µM (active) and the Potency (TAB109) was 4.47 µM (active). The Potency (TAB113) was 12.6 µM (active), the Potency (W2) was 3.38 µM (active) and the outcome (CRL-7250 [1]) was “inactive”. For the same compound, the outcome (HEK293) was “inactive”, the max response (HaCat [2]) was -6.64% (inactive) and the max response (KB-3-1) was -12% (inactive). For the same compound, the max response (NIH3T3) was -1.73% (inactive), the outcome (CRL-7250 [3]) was “inactive” and the outcome (HEK293T) was “inactive”. The Potency (MCC-13) was “inactive”, the Potency (MCC-26) was “inactive” and the Potency (MKL-1) was “inactive”. The Potency (MKL-2) was “inactive”.
In the case of C#CCN(C)[C@H](C)Cc1ccccc1, the max response (CRL-7250 [1]) is reported as -4.73% (inactive), the outcome (CRL-7250 [1]) is reported as “inactive” and the max response (HEK293) is reported as -7.43% (inactive). The outcome (HEK293) was “inactive”, the max response (HaCat [2]) was -9.07% (inactive) and 1.92% (inactive) and the max response (KB-3-1) was 4.15% (inactive) and -12% (inactive). The max response (NIH3T3) was 3.34% (inactive), the outcome (NIH3T3) was “inactive” and the outcome (CRL-7250 [3]) was “inactive”. For the same compound, the outcome (HEK293T) was “inactive”, the Potency (MCC-13) was “inactive” and the Potency (MKL-1) was “inactive”. The Potency (MKL-2) was “inactive”.
CC[N+](CC)(CC)CC was tested, and the Potency (PC15) was “inactive”, the Potency (PC49) was “inactive” and the Potency (SC27B) was “inactive”. For the same compound, the Potency (TAB109) was “inactive”, the Potency (TAB113) was “inactive” and the Potency (TAB165) was “inactive”. The Potency (W2) was “inactive”, the outcome (CRL-7250 [1]) was “inactive” and the max response (HEK293) was -5.65% (inactive). The max response (HaCat [2]) was -5.59% (inactive), the max response (KB-3-1) was -7.23% (inactive) and the outcome (NIH3T3) was “inactive”. The outcome (CRL-7250 [3]) was “inactive”, the Potency (MCC-13) was “inactive” and the Potency (MCC-26) was “inactive”. For the same compound, the Potency (MKL-1) was “inactive” and the Potency (MKL-2) was “inactive”.
With COc1ccc(C(=O)c2c(C)n(CCN3CCOCC3)c3ccccc23)cc1 the Potency (PC15) was “inactive”, the Potency (PC49) was “inactive” and the Potency (SC27B) was “inactive”. The Potency (TAB109) was “inactive”, the Potency (TAB113) was “inactive” and the Potency (TAB165) was “inactive”. The Potency (W2) was “inactive”, the max response (CRL-7250 [1]) was -23.7% (inactive) and the outcome (CRL-7250 [1]) was “inactive”. The max response (HEK293) was -9.73% (inactive), the max response (HaCat [2]) was -26.9% (inactive) and the outcome (HaCat [2]) was “inactive”. For the same compound, the max response (KB-3-1) was 5.69% (inactive) and 21.2% (inactive), the max response (NIH3T3) was -11.5% (inactive) and the outcome (NIH3T3) was “inactive”. The outcome (CRL-7250 [3]) was “inactive”, the outcome (HACAT [4]) was “inactive” and the Potency (MCC-13) was “inactive”. For the same compound, the Potency (MKL-1) was “inactive” and the Potency (MKL-2) was “inactive”.
With Cc1cc(SCc2sc(-c3ccc(C(F)(F)F)c(F)c3)nc2C)ccc1OCC(=O)O the outcome (CRL-7250 [1]) was “inactive”, the max response (HEK293) was -0.859% (inactive) and the outcome (HEK293) was “inactive”. For the same compound, the outcome (HaCat [2]) was “inactive”, the max response (KB-3-1) was -0.392% (inactive) and the outcome (KB-3-1) was “inactive”. The max response (NIH3T3) was 3.63% (inactive), the outcome (NIH3T3) was “inactive” and the outcome (CRL-7250 [3]) was “inactive”. For the same compound, the outcome (HACAT [4]) was “inactive”, the outcome (HEK293T) was “inactive” and the Potency (MCC-13) was “inactive”. The Potency (MCC-26) was “inactive”, the Potency (MKL-1) was “inactive” and the Potency (MKL-2) was “inactive”.
CC(C)(C)CC(C)(C)c1ccc(O)cc1 was tested, and the Potency (PC15) was “inactive”, the Potency (PC26) was “inactive” and the Potency (SC27B) was “inactive”. For the same compound, the Potency (TAB109) was “inactive”, the Potency (TAB113) was “inactive” and the Potency (TAB165) was “inactive”. For the same compound, the Potency (CRL-7250 [1]) was 38.6 µM (active), the max response (CRL-7250 [1]) was -2.09% (inactive) and the Potency (HEK293) was 19.3 µM (active). For the same compound, the max response (HaCat [2]) was -11.5% (inactive), the max response (KB-3-1) was 33.4% (inactive) and 13.2% (inactive) and the outcome (NIH3T3) was “inactive”. For the same compound, the Potency (MCC-13) was “inactive” and the Potency (MKL-2) was 24.3 µM (active).
With CNCC(O)c1ccc(O)cc1 (stereo not given) the max response (CRL-7250 [1]) was -6.88% (inactive), the max response (HEK293) was -14.1% (inactive) and 1.65% (inactive) and the outcome (HaCat [2]) was “inactive”. The max response (KB-3-1) was 12.6% (inactive), the outcome (KB-3-1) was “inactive” and the max response (NIH3T3) was -18% (inactive). For the same compound, the outcome (NIH3T3) was “inactive”, the outcome (HACAT [4]) was “inactive” and the Potency (MCC-13) was “inactive”. The Potency (MCC-26) was “inactive”, the Potency (MKL-1) was “inactive” and the Potency (MKL-2) was “inactive”.
With Oc1cccc2cccnc12 the Potency (PC15) was “inactive”, the Potency (PC26) was “inactive” and the Potency (PC49) was “inactive”. For the same compound, the Potency (SC27B) was “inactive”, the Potency (TAB109) was “inactive” and the Potency (TAB113) was “inactive”. The Potency (TAB165) was “inactive”, the Potency (W2) was “inactive” and the max response (CRL-7250 [1]) was 3.76% (inactive). The Potency (HEK293) was 13.7 µM (active), the max response (HEK293) was -0.236% (inactive) and the max response (HaCat [2]) was 4.28% (inactive). The max response (KB-3-1) was 22% (inactive) and 11.8% (inactive) and -4.11% (inactive), the Potency (NIH3T3) was 19.3 µM (active) and the max response (NIH3T3) was 4.09% (inactive). For the same compound, the Potency (MCC-13) was “inactive”, the Potency (MKL-1) was 12.2 µM (active) and inactive and the Potency (MKL-2) was 4.86 µM (active) and inactive.
For CN1CCN(C(=O)O[C@H]2c3nccnc3C(=O)N2c2ccc(Cl)cn2)CC1, the Potency (PC15) was “inactive”, the Potency (PC26) was “inactive” and the Potency (SC27B) was “inactive”. For the same compound, the Potency (TAB109) was “inactive”, the Potency (TAB113) was “inactive” and the Potency (TAB165) was “inactive”. The Potency (W2) was “inactive”, the outcome (CRL-7250 [1]) was “inactive” and the max response (HEK293) was 3.04% (inactive). The outcome (HEK293) was “inactive”, the max response (HaCat [2]) was -17.1% (inactive) and the outcome (HaCat [2]) was “inactive”. The max response (KB-3-1) was 4.48% (inactive), the max response (NIH3T3) was -1.04% (inactive) and -0.741% (inactive) and the outcome (CRL-7250 [3]) was “inactive”. For the same compound, the outcome (HACAT [4]) was “inactive”, the outcome (HEK293T) was “inactive” and the Potency (MCC-13) was “inactive”. The Potency (MCC-26) was “inactive”, the Potency (MKL-1) was “inactive” and the Potency (MKL-2) was “inactive”.
In the case of O=C1CC[C@@]2(O)[C@H]3Cc4ccc(O)c5c4[C@@]2(CCN3CC2CC2)[C@H]1O5, the max response (CRL-7250 [1]) is reported as -7.93% (inactive), the outcome (CRL-7250 [1]) is reported as “inactive” and the max response (HEK293) is reported as -3.14% (inactive) and -3.82% (inactive). The outcome (HaCat [2]) was “inactive”, the max response (KB-3-1) was 6.29% (inactive) and the outcome (KB-3-1) was “inactive”. The max response (NIH3T3) was -0.716% (inactive), the outcome (NIH3T3) was “inactive” and the outcome (CRL-7250 [3]) was “inactive”. The outcome (HACAT [4]) was “inactive”, the Potency (MCC-13) was “inactive” and the Potency (MCC-26) was “inactive”. The Potency (MKL-1) was “inactive” and the Potency (MKL-2) was “inactive”.
In the case of CN(C)[C@@H]1C(=O)C(C(N)=O)=C(O)[C@@]2(O)C(=O)C3=C(O)c4c(O)cccc4[C@@](C)(O)[C@H]3C[C@@H]12, the max response (CRL-7250 [1]) is reported as -3.81% (inactive), the outcome (CRL-7250 [1]) is reported as “inactive” and the max response (HEK293) is reported as -12.7% (inactive). The max response (HaCat [2]) was -13.2% (inactive) and 4.81% (inactive), the max response (KB-3-1) was -1.95% (inactive) and 4.68% (inactive) and the max response (NIH3T3) was -3.21% (inactive) and -4.63% (inactive). For the same compound, the outcome (CRL-7250 [3]) was “inactive”, the Potency (MCC-13) was “inactive” and the Potency (MKL-1) was “inactive”. For the same compound, the Potency (MKL-2) was “inactive”.
